High-throughput results deposited in PubChem by National Center for Advancing Translational Sciences (NCATS).
DT40 TDP1 no CPT: qHTS for Inhibitors of human tyrosyl-DNA phosphodiesterase 1 (TDP1): qHTS in cells in absence of CPT; DT40 Tdp1-/- hTDP1 cells, no CPT, ATP luminescence, 48 h; Potency, µM (top dose mostly 46.2 µM), inactives show top-dose activity change, negative = growth inhibition, most hits filed as inhibitors; actives 15% (n = 420,000); AID 686978, 2013; further: on the % scale 0 is the no-effect control and ±100 the full control effect; nearly all actives have a fitted effect of over 55% in size
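Stably hTDP1-transfected Tdp1-null chicken DT40 cells were treated with library compounds minus camptothecin and grown for at least 48 hr at 37 °C, after which cellular ATP was quantified by luminescence.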
TDP1 block: qHTS Assay for Inhibitors of Tyrosyl-DNA Phosphodiesterase (TDP1); recombinant TDP1, AlphaScreen DNA substrate cleavage; actives 0.28% (n = 350,000); Potency, µM (top dose mostly 130 µM), without a hit: at the highest dose activity change, negative = inhibition, most hits filed as inhibitors; AID 485290, 2010; further: on the % scale 0 is the no-effect control and ±100 the full control effect; nearly all actives have a fitted effect of over 40% in size
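Enzyme-compound mixtures sat 15 min at room temperature, followed by a 5 min reaction with 15 nM final substrate and 10 min with AlphaScreen beads. Recombinant human Tdp1 was used at 1 nM final.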
DT40 TDP1 CPT: qHTS for Inhibitors of human tyrosyl-DNA phosphodiesterase 1 (TDP1): qHTS in cells in presence of CPT; chicken DT40 Tdp1-/-;hTDP1 cells + 20 nM CPT, ATP luminescence, 48 h; Potency, µM (highest dose often 46.2 µM), for the others: at the highest dose activity change, negative = growth inhibition, most hits filed as inhibitors; actives 12% (n = 420,000); AID 686979, 2013; further: on the % scale 0 is the no-effect control and ±100 the full control effect; nearly all actives have a fitted effect of over 55% in size
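Cell growth measured by CellTiter-Glo luminescence after a minimum 48 h, 37 C compound exposure with 20 nM CPT in Tdp1-knockout DT40 cells stably expressing hTDP1, seeded 400/well; qHTS titration format.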
ClpP mod: qHTS Assay for Activators of ClpP; purified B. subtilis ClpP, FRET peptide cleavage, 20 min; Potency, µM (doses to about 57.5 µM), for the others: at the top dose activity change, negative = active; actives 1.9% (n = 340,000); AID 651965, 2013; active means well fitted falling curve with a large enough effect; inconclusive means small, poorly fitted or top-dose-only effect; inactive means no such curve, though single readings can be large or run the other way; further: the source files actives as falling curves though it sought activators and does not explain the sign; nearly all actives have a fitted effect of over 65% in size
Target sequence (P80244 whole entry, looked up): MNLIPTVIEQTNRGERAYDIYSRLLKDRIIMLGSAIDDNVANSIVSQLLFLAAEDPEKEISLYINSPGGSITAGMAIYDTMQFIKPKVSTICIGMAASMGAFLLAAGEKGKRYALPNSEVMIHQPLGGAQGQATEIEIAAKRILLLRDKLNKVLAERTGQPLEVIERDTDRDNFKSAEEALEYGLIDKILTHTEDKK
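ClpP 10 microg/mL final, pH 8 Tris/KCl buffer with BSA, glycerol, Tween-20; compound pinned in; FRET-FV substrate; RT 20 min; Ex320/Em430; ΔFRET vs ADEP 5.8 microM, DMSO, no enzyme.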
The depositor's hits bear a star; ? = inconclusive; nt = no result shown; ! = not active in a repeat; [ ] = dose if it differs, or a comment. An excerpt weighted towards active compounds, which were near 17% of everything screened. Unless noted, the call rests on the fitted dose curve; in most records, active means well fitted curve in the direction sought with a large enough effect; inconclusive means small, poorly fitted or top-dose-only effect, or another doubt; inactive means no such curve, though single readings can be large; an effect the other way counts as inactive or inconclusive. Potency means the concentration at half of the fitted maximal effect.

SMILES	DT40 TDP1 no CPT	TDP1 block	DT40 TDP1 CPT	ClpP mod
COc1cc(CN(CCc2c(C)[nH]c3ccc(C)cc23)C(=S)NC(C)(C)C)cc(OC)c1OC	16.4µM*	6.6%	20.6µM*	-7.3%
COc1ccc(CNc2ccnc(-c3ccccc3CN(C)C)n2)c(OC)c1	14.6µM*	nt	?	nt
CC(C)NC[C@@H](O)COc1cccc2ccccc12	20.6µM*!	15.1%[56.1 µM]	29.9µM*!	-20.7%
Cc1ccn2c(Nc3c(C)cccc3C)c(-c3ccsc3)nc2c1	23.1µM*	10.0%	20.6µM*	4.6%
Cc1cc(C)cc(NC(=O)c2sc3nc(-c4cc5ccccc5oc4=O)[nH]c(=O)c3c2C)c1	-10.1%	-2.6%	?	1.5%
O=C(CCCn1c(=O)c2ccccc2n(Cc2ccc(F)cc2Cl)c1=O)NCCc1ccc(Cl)cc1	18.4µM*	-1.8%	?	-0.6%
Cc1cc(C)c(CN2CCC(n3nccc3NC(=O)C3CCCC3)CC2)cc1C	-27.0%	3.0%	?	0.8%
CCOCCCn1c(SCC(=O)NCCCOC)nc2c(sc3ccccc32)c1=O	-18.3%	-1.5%	-8.0%	-11.0%
Cc1cc(S(=O)(=O)NCCCN2CCOCC2)c(Cl)cc1Cl	-16.4%	nt	-15.7%	nt
Cc1cc2nc(-c3ccc(C#N)cc3)c(Cc3cccc(F)c3)n2c(C)c1Br	14.6µM*	nt	18.4µM*	-2.5%
O=C1OC(c2ccccc2)(c2ccccc2)N2CCN(C(=O)NCc3ccc(F)cc3)CC12 (stereo not drawn)	nt	0.2%	nt	nt
COc1ccc(C)cc1NC(=O)CNC(c1ccccc1)c1ccc(C)cc1 (stereo not drawn)	3.26µM*	nt	3.26µM*	-0.9%
CN(C)c1ccc(/C=N/NC(=O)c2ccc(NC(=O)c3ccccc3)cc2)cc1	?	nt	23.5%	nt
Cc1ccc(NC(=O)C(=O)NCC(c2cccnc2)N2CCN(Cc3ccccc3)CC2)cc1 (stereo not drawn)	18.4µM*	5.2%	23.1µM*	0.2%
COc1cccc(N2CCN(C(=S)Nc3ccc(F)cc3)CC2)c1	2.5%	nt	14.6%	2.5%
COc1ccc(C(=O)NC(=S)Nc2ccc(CN3CCOCC3)cc2)cc1OC	20.6µM*	nt	?	4.2%
Cc1cc(-c2ccc(C)c(S(=O)(=O)Nc3ccccc3C(F)(F)F)c2)on1	?	2.6%	?	-2.4%
CC1CCc2c(sc(NC(=O)C3c4ccccc4Oc4ccccc43)c2C(=O)OC(C)C)C1 (stereo not drawn)	-0.2%	1.1%	-2.2%	-1.5%
O=C(CN1CCOCC1)N1CCN(c2nnc(-c3ccccc3)c3ccccc23)CC1	-20.0%	5.5%	?	-0.5%
Cc1cc2nc(C3CCCCC3)c(Cc3cccc(F)c3)n2c(C)c1Br	?	nt	16.4µM*	-2.0%
CC1Cc2nc(SCC(N)=O)n(Cc3ccccc3)c(=O)c2S1 (stereo not drawn)	-20.7%	nt	-1.9%	-0.1%
O=S(=O)(c1cccc(Cl)c1)c1nnn2c1nc(NC1CCCC1)c1sccc12	?	-12.8%	?	-5.7%
O=C(Cc1ccccc1)Nc1nnc(-c2ccccc2)o1	?	nt	?	-5.3%
CC1CCC(NC(=O)CCS(=O)(=O)c2ccc3c(c2)CCN3C(=O)C2CC2)CC1 (stereo not drawn)	0.0%	0.6%	-22.9%	-0.3%
c1ccc(Nc2nnc(SCc3cccc4ccccc34)s2)cc1	?	-0.7%	?	-11.8%
SMILES	DT40 TDP1 no CPT	TDP1 block	DT40 TDP1 CPT	ClpP mod
O=C(Nc1csc([N+](=O)[O-])c1)Nc1ccccc1Cl	23.1µM*	nt	20.6µM*	nt
CC/C=C1/OC(=O)c2ccccc21	nt	8.2%	nt	nt
COc1ccccc1/C=C/C(=O)Nc1ccc2c(c1)CCC2	11.6µM*	-2.8%	-27.4%	-23.7%
Cc1cc(C)nc(NC(=O)c2cc(-c3ccc(C)s3)nc3ccccc23)c1	20.6µM*	nt	?	15.8µM*
Cc1cc(C)nc(SCC(=O)NN)n1	-14.4%	5.6%	2.6%	nt
COc1ccc2nc(NC(=O)C3CCN(S(=O)(=O)c4cnc[nH]4)CC3)sc2c1	-16.0%	4.3%	-29.2%	-1.2%
CC(C)(C)c1ccc(/C=N/NC(=S)NCc2ccccc2)cc1	?	4.2%	?	-2.1%
O=C(c1cc(-c2ccncc2)nc2ccccc12)N1CCN(c2ncccn2)CC1	?	0.5%	-10.8%	0.6%
CN(C)CCCN(C(=O)c1ccc(Br)s1)c1nc2cc3c(cc2s1)OCO3	14.6µM*	2.6%	9.2µM*	-2.2%
N#Cc1c(NC(=S)NC(=O)c2ccccc2)sc2c1CCN(CCc1ccccc1)C2	nt	5.6%	nt	nt
CCOc1ccc(N=C(C)C2=C(O)c3ccccc3C2=O)cc1	?	nt	22.1%	nt
CN1CCN(C(=O)/C=C/c2ccc([N+](=O)[O-])o2)CC1	14.6µM*	nt	9.2µM*	2.6%
CC(C)(CO)NC(=O)c1ccc2nc(Cc3cccc(Cl)c3)oc2c1	-25.2%	nt	-14.4%	1.2%
COC(=O)CN1C(=O)[C@@H]2[C@H](C1=O)[C@@H]1CC(C(=O)OC)=C[C@@H](C(=O)OC)C3C1=C(C(=O)C31CCCCC1)[C@@H]2C (stereo partly drawn)	nt	8.5%	nt	nt
CC(=O)N(Cc1ccc(F)cc1)c1cccc(C)c1C	20.6µM*	-2.7%	?	nt
CCN1C(C(=O)c2ccccc2)=C(OC(=O)COc2ccc(C)cc2)c2ccccc2S1(=O)=O	16.4µM*	3.7%	?	-1.2%
COc1ccccc1-c1cc(NC=O)c2ncc(-c3ccc(S(C)(=O)=O)cc3)n2c1	9.2µM*	nt	11.6µM*	4.8%
COc1ccc(C2Nc3ccccc3C(=O)N2Cc2ccc(C(C)(C)C)cc2)cc1COc1ccc(NC(C)=O)cc1 (stereo not drawn)	nt	1.0%	nt	nt
COc1ccc2nc(NC(=O)C3CCN(S(=O)(=O)c4cccnc4)CC3)sc2c1	14.6µM*	6.5%	11.6µM*	-0.9%
COc1cccc(NS(=O)(=O)c2ccc(C)c(C(=O)N3CCCCC3)c2)c1	-13.4%	3.6%[56.1 µM]	?	2.7%
COc1cccc(/C=N/n2c(CO)nc3ccccc32)c1OC	-29.6%	2.5%	-8.9%	0.0%
O=C(NCC(c1cccs1)S(=O)(=O)c1cccs1)c1ccc(F)c(F)c1 (stereo not drawn)	?	5.2%	?	0.2%
Cc1ccc(S(=O)(=O)C(NC(=O)c2ccccc2)=C(Cl)Cl)cc1	13µM*	nt	23.1µM*	-2.2%
O=C(Nc1ncc(Cc2cccc(C(F)(F)F)c2)s1)c1ccc(-c2cccc([N+](=O)[O-])c2)o1	?	8.2%	14.6µM*	0.9%
Cc1nc2ccc(Cl)cc2c(-c2ccccc2)c1C(=O)N(C)C	13.3%	nt	-18.6%	-2.8%
C=CC[C@@H](CC(=O)N[C@@H](CO)Cc1ccccc1)C(=O)N[C@@H](COC(=O)[C@@H](CC=C)CC(=O)OC(C)(C)C)Cc1c[nH]c2ccccc12	13µM*	2.7%	20.6µM*	1.9%
